Data published in PubChem BioAssay.
Unmarked numbers belong to inactive results. The rule behind the calls is not given here.

The compounds below were run against Pantothenate synthetase (Mycobacterium tuberculosis (strain ATCC 25618 / H37Rv)) (UniProt P9WIL5) (assay: Recombinant Mtb pantothenate synthetase (PanC) inhibitors, coupled enzyme, confirmatory (AID 375;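 note: 0% = full reaction with vehicle and 100% = no enzyme background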)). Conditions: coupled enzyme assay; at 10 µM, hits give high values.
Pantothenate synthetase (Mycobacterium tuberculosis (strain ATCC 25618 / H37Rv)), sequence (P9WIL5 whole entry, looked up): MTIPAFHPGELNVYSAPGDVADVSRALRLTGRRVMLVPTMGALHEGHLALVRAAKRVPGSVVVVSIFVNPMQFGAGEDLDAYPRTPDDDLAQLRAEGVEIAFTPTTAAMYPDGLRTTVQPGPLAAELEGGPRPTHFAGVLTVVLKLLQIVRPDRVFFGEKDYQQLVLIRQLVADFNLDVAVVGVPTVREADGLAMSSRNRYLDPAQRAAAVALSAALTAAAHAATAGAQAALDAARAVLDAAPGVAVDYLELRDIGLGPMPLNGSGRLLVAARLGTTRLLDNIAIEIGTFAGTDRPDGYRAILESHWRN
For `CCOC(=O)c1c(N)sc(C(=O)N2CCOCC2)c1C`, the inhibition was 4%. `O=C(CN1CCC(NC(=O)c2ccc(F)cc2)CC1)NCc1ccccc1F` was tested, and the inhibition was 5%. In the case of `COc1cccc2cc(C(=O)C3=C(O)C(=O)N(CCCN4CCOCC4)C3c3ccncc3)oc12` (stereo not given), the inhibition is reported as 0%. `O=C(NC1CCCc2ccccc21)C1CCN(S(=O)(=O)c2cnc[nH]2)CC1` (stereo not given) showed an inhibition of 2%. Compound `CC(=O)NC(CCS(C)(=O)=O)C(=O)Nc1cccc(C)c1C` (stereo not given) has an inhibition of 0%.
